Measured values as given in PubChem BioAssay.
The source made the active and inactive calls.

Legend:
[1] = test system: Plasmodium falciparum Sir2 (PF13_0152, Sir2A); assay: Plasmodium falciparum Sir2A binding compounds – biochemical, small-molecule microarray, 635 nm fluorescence, primary screen (AID 1098); conditions: fluorescence 635 nm, higher = more signal;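 further: score merges spot fluorescence intensity with its signal-to-noise ratio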
[2] = probe aDKK1 binding to arrayed compounds – biochemical, biotinylated probe, 635/667 nm fluorescence, primary screen (AID 1099); conditions: small-molecule microarray, higher = more signal;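 further: score merges 667nm spot fluorescence with signal to noise across triplicate slides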
[3] = probe aCHRDL2 binding to arrayed compounds – biochemical, biotinylated probe, 635/667 nm fluorescence, primary screen (AID 1100); conditions: small-molecule microarray, higher = more signal
[4] = change in splice reporter luminescence, either direction, cell-based, HEK293, spliceosome inhibition project, primary screen (AID 1101); conditions: HEK293 splicing luciferase reporter, 24 h, higher = more signal, called active from +8 up or from −8 down;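 further: HEK293 cells carrying a splicing-competent luciferase reporter gene; test concentration not given here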
[5] = target: Fibroblast growth factor 10 (Homo sapiens) (UniProt O15520); assay: compounds binding fibroblast growth factor 10 – biochemical, small-molecule microarray, 635 nm fluorescence, primary screen (AID 1102); conditions: FGF10 binding, fluorescence 635 nm, higher = more signal
[6] = test system: glycogen synthase kinase-3 (GSK3A per assay name; protocol says GSK3B); assay: compounds binding glycogen synthase kinase-3 – biochemical, small-molecule microarray, 635 nm fluorescence, GSK3A, primary screen (AID 1103); conditions: fluorescence 635 nm, higher = more signal; further: the record names both GSK3A and GSK3B
[7] = target: Epidermal growth factor receptor (Homo sapiens) (UniProt P00533); assay: compounds binding epidermal growth factor receptor – biochemical, small-molecule microarray, 635 nm fluorescence, primary screen (AID 1104); conditions: EGFR binding, higher = more signal;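 further: score merges 667 nm emission intensity with spot signal to noise over triplicate slides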
[8] = target: Follistatin-related protein 3 (Homo sapiens) (UniProt O95633); assay: compounds binding follistatin-related protein 3 – biochemical, small-molecule microarray, 635 nm fluorescence, primary screen (AID 1105); conditions: FSTL3 binding, higher = more signal;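 further: score merges emission near 667 nm and signal to noise per printed spot across three slides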
[9] = target: Dickkopf-related protein 1 (Homo sapiens) (UniProt O94907); assay: small molecules binding DKK1 protein – biochemical, small-molecule microarray, 635 nm fluorescence scan, primary screen (AID 1106); conditions: higher = more signal;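 further: score merges emission near 667 nm with signal to noise over three replicate slides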
[10] = test system: Inhibin beta A chain (activin A); assay: small molecules binding activin A – biochemical, small-molecule microarray, 635 nm fluorescence scan, primary screen (AID 1107); conditions: INHBA, higher = more signal;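 further: mouse activin A protein probed at 4.33 µg/mL on printed slides; score merges bound-protein fluorescence near 667 nm with spot signal-to-noise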
[11] = test system: Human papillomavirus type 1a protein E7 (residues 44-93); assay: small molecules binding HPV E7 44-93 – biochemical, small-molecule microarray, residues 44-93, 635 nm fluorescence, primary screen (AID 1108); conditions: fluorescence 635 nm, higher = more signal;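 further: E7 fragment applied at 1 µg/mL in TBST for 1 h at 4 C; score combines spot fluorescence with its signal to noise ratio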
[12] = hepatitis C replication reporter changes, two-sided – Huh7 cells, luciferase reporter, HCV replication inhibitor project, primary screen (AID 1109); conditions: Huh7 HCV replicon luciferase reporter, 48 h; higher = more signal;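 further: huh7 hepatoma cells harbouring a luciferase neomycin HCV replicon reporter; luciferase luminescence as measure of HCV replicon replication; test concentration not given here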
[13] = target: Left-right determination factor 2 (Homo sapiens) (UniProt O00292); assay: small molecules binding LEFTY2 protein – biochemical, small-molecule microarray, 635 nm fluorescence scan, primary screen (AID 1110); conditions: higher = more signal
[14] = target: Calmodulin-1 (Homo sapiens) (UniProt P0DP23); assay: small molecules binding calmodulin-1 with EGTA – biochemical, small-molecule microarray, Cy5-labelled CALM1, profiling panel (AID 1111); conditions: Cy5-CALM1 binding fluorescence, higher = more signal;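 further: labelled calmodulin applied in Tris saline Tween buffer holding calcium plus EGTA and DTT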
[15] = target: Calmodulin-1 (Homo sapiens) (UniProt P0DP23); assay: small molecules binding Ca-loaded calmodulin-1 – biochemical, small-molecule microarray, Cy5-labelled CALM1, plus calcium, artefact control for SMM control-protein annotation, profiling panel (AID 1112); conditions: Cy5-CALM1 binding fluorescence, higher = more signal;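 further: score merges spot fluorescence with signal to noise from triplicate slides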
[16] = probe aWnt5a binding to arrayed compounds – biochemical, biotinylated probe, 635/667 nm fluorescence, primary screen (AID 1113); conditions: small-molecule microarray, higher = more signal;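 further: score merges 667 nm fluorescence intensity with signal-to-noise per printed feature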
[17] = probe aShh binding to arrayed compounds – biochemical, biotinylated probe, 635/667 nm fluorescence, primary screen (AID 1114); conditions: small-molecule microarray, higher = more signal;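 further: probe is biotin-labelled aShh protein from a stem cell growth factor screen; measures binding of labelled protein to compounds printed on the slide; score merges feature fluorescence at 667 nm with signal-to-noise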
[18] = probe aNog binding to arrayed compounds – biochemical, biotinylated probe, 635/667 nm fluorescence, primary screen (AID 1115); conditions: small-molecule microarray, higher = more signal;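 further: probe is biotinylated aNog protein used at 0.15 µg/mL for 1 h at 4 C; z-score combines 667 nm fluorescence of each spot with its signal to noise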
[19] = target: Torsin-1A-interacting protein 1 (Homo sapiens) (UniProt Q5JTV8); assay: compound microarray binding of lysate hLAP1 – cell lysate, small-molecule microarray, COS7 lysate, 635/667 nm fluorescence, primary screen (AID 1116); conditions: 635 nm fluorescence, higher = more signal
[20] = target: Alpha-bungarotoxin (Bungarus multicinctus) (UniProt P60615); assay: compounds binding labelled alpha-BTX control protein – biochemical, small-molecule microarray, Alexa647 label, 635/667 nm fluorescence, artefact control for SMM control protein annotation, profiling panel (AID 1117); conditions: alpha-BTX-A647 binding fluorescence, higher = more signal
Sequence of Alpha-bungarotoxin (Bungarus multicinctus) (P60615 whole entry, looked up): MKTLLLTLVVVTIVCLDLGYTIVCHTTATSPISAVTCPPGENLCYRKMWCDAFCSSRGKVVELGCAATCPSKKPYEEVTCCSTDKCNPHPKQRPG

Sequence of Left-right determination factor 2 (Homo sapiens) (O00292 whole entry, looked up): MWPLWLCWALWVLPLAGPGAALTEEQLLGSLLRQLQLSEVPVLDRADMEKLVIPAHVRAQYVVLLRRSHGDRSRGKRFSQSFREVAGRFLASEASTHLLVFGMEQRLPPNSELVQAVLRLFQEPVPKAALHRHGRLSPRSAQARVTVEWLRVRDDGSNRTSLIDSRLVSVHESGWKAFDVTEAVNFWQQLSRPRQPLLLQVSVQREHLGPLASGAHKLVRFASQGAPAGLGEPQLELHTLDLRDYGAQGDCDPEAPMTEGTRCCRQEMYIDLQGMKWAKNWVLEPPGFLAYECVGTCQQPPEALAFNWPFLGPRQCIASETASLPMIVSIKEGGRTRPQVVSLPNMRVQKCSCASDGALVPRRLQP
Sequence of Torsin-1A-interacting protein 1 (Homo sapiens) (Q5JTV8 whole entry, looked up): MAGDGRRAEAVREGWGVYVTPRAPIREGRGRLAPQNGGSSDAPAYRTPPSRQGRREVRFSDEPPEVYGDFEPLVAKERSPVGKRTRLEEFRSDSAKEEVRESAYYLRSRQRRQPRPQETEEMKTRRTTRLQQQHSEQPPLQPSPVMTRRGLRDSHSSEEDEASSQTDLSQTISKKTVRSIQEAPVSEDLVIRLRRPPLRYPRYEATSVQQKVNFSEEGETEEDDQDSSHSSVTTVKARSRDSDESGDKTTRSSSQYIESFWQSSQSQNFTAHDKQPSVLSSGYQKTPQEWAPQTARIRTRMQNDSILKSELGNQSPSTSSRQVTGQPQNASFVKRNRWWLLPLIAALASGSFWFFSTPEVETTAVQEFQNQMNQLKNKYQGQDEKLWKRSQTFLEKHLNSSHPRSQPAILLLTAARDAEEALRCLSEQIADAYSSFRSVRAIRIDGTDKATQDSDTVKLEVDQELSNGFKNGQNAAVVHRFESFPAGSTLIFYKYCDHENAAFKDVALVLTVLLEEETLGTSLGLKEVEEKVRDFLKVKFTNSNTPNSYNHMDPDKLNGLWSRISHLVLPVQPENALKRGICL
Sequence of Follistatin-related protein 3 (Homo sapiens) (O95633 whole entry, looked up): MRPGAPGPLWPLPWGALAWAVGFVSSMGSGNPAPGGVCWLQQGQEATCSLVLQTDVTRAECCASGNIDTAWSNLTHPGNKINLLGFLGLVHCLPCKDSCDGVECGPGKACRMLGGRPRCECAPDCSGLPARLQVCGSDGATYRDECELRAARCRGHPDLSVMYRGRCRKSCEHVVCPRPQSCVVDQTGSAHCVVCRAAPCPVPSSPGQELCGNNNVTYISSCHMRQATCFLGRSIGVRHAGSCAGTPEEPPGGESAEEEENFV
Sequence of Fibroblast growth factor 10 (Homo sapiens) (O15520 whole entry, looked up): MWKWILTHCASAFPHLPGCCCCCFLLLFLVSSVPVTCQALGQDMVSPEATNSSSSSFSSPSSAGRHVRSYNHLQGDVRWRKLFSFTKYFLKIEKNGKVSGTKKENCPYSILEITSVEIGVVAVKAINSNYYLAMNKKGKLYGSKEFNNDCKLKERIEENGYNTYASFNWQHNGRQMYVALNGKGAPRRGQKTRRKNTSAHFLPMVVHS
Sequence of Dickkopf-related protein 1 (Homo sapiens) (O94907 whole entry, looked up): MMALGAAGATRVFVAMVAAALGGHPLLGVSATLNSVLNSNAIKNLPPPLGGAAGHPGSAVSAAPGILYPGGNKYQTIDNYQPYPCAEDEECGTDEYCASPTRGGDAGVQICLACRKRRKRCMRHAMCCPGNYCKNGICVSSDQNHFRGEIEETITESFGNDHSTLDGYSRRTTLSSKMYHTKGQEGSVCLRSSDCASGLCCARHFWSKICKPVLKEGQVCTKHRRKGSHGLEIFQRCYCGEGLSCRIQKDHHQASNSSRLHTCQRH
Sequence of Epidermal growth factor receptor (Homo sapiens) (P00533 whole entry, looked up): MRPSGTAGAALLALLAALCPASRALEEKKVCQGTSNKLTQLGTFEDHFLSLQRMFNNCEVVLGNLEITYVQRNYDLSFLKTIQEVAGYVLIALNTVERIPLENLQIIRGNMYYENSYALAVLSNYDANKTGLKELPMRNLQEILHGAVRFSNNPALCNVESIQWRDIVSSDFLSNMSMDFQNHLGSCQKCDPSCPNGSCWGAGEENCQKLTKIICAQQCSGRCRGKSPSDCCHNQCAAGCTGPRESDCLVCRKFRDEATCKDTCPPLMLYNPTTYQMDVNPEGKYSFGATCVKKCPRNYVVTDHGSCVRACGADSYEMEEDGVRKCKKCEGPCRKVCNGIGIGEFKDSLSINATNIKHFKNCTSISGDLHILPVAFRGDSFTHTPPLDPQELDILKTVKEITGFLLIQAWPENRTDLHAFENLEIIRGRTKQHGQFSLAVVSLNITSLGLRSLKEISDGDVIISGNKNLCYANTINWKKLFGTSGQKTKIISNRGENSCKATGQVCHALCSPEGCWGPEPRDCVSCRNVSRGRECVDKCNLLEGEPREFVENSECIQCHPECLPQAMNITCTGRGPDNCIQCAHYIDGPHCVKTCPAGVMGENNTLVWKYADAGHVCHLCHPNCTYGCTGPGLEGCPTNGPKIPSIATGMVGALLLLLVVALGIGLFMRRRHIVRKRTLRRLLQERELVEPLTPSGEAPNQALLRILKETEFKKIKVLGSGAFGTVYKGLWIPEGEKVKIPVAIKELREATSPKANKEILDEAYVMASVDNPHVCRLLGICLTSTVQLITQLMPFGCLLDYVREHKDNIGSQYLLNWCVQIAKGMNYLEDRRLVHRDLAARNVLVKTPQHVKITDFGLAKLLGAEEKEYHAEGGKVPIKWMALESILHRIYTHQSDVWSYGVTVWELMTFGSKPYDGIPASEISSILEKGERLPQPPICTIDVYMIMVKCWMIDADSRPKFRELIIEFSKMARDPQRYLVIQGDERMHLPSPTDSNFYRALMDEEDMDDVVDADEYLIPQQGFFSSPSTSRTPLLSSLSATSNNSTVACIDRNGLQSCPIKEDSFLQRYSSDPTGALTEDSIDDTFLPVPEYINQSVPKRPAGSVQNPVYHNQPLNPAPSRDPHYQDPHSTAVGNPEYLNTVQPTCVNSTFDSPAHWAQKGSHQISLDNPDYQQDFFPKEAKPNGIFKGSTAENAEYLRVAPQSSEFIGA

| Compound | composite z-score [1] | composite z-score [2] | composite z-score [3] | z-score [4] | composite z-score [5] | composite z-score [6] | composite z-score [7] | composite z-score [8] | composite z-score [9] | composite z-score [10] | composite z-score [11] | z-score [12] | composite z-score [13] | composite z-score [14] | composite z-score [15] | composite z-score [16] | composite z-score [17] | composite z-score [18] | composite z-score [19] | composite z-score [20] |
| --- | --- | --- | --- | --- | --- | --- | --- | --- | --- | --- | --- | --- | --- | --- | --- | --- | --- | --- | --- | --- |
| C=C(C(=O)CC[C@H](OC(C)=O)c1ccc(CO)o1)C(C)C | 1.73 | -0.272 | -0.476 | -1.4 (inactive) | 0.0843 | 0.626 | -0.986 | -0.144 | 0.24 | 0.0011 | -0.559 | -1.52 | -0.586 | -0.579 | -0.758 | -0.096 | 0.0048 | -0.309 | 1.15 | -0.292 |
| [N-]=[N+]=Nc1ccccc1[C@H]1OC(c2ccc(OCCCO)cc2)=N[C@@]1(Cc1ccccc1)C(N)=O | 0.929 | 1.46 | 1.23 | -1.86 (inactive) | 1.09 | 1.28 | 0.13 | 1.09 | 0.0868 | 1.43 | 1.33 | -0.742 | 0.172 | 2.26 | 1.12 | 0.0998 | 1.03 | 0.489 | 1.12 | 3.09 |
| CC(C)C[C@@H]1NC(=O)[C@@]23C(=O)N[C@@H](Cc4ccccc4)C2[C@H](C)[C@@]2(C)O[C@H]2C3/C=C/CC/C=C/CNC(=O)[C@@H](C)NC1=O (stereo not given in full) | 0.624 | -0.246 | -0.722 | -0.585 (inactive) | 1.39 | 0.374 | 0.732 | 1.07 | 0.81 | 1.29 | -0.211 | 0.42 | 0.575 | -0.643 | -1.39 | -0.154 | -0.229 | 0.117 | -0.152 | -0.195 |
| C=CC[C@]1(C(=O)N2CCCCC2)COC(c2ccc(OCCCO)cc2)=N1 | -0.0697 | -0.0336 | 0.83 | 0.682 (inactive) | -0.621 | -0.217 | -1 | -1.32 | -0.358 | 1.28 | 0.0296 | -1.1 | -0.727 | -1.56 | -0.29 | -0.176 | -0.138 | 0.179 | 1.01 | -0.212 |
| COC(=O)C1=CC(CCCO)=CC(C2CC2)N(Cc2cc3c(cc2Br)OCO3)C=C1C(=O)OC (stereo not given) | 1.57 | 1.03 | 1.14 | -0.575 (inactive) | 0.0344 | 0.194 | -0.482 | 0.0154 | 0.47 | 0.945 | 1.36 | -0.164 | -0.998 | 2.27 | 0.67 | -0.0269 | 0.0141 | 0.842 | 3.07 | 1.97 |
